Screening results from PubChem.
Abeta rescue – qHTS for compounds that reverse cellular toxicity of Amyloid beta (A-beta) peptide in yeast: Primary Screen; yeast expressing A-beta42, growth rescue, OD600, 48 h; response scale: 0% DMSO, 100% iron-clioquinol control; Potency, µM (highest dose often 46.1 µM), actives largely listed as activators; actives 0.063% (n = 410,000); AID 1347071, 2019; further: nearly all actives have a fitted effect of over 55% in size
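Yeast A-beta toxicity model in growth medium with pinned compounds, 48 h at 30 C; growth read as absorbance at 600 nm. Normalized to FeCl3/clioquinol equimolar mix (positive) and DMSO (negative).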
aSyn yeast inh – qHTS of alpha-syn Inhibitors. Yeast expressing alpha-synuclein, growth rescue, BacTiter-Glo, 24 h. Potency, µM (series often up to 46.1 µM), most hits filed as activators. actives 0.14% (n = 370,000); further: nearly all actives have a fitted effect of over 65% in size
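Rescue of yeast growth: cells expressing toxic alpha-synuclein, induced in galactose at OD600 0.02, incubated with compound 24 h at 30 C. ATP luminescence quantified growth; inhibitors of toxicity appear as activators.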
FUS yeast rescue – qHTS for Suppressors of FUS Proteinopathy: Primary screen using FUS-linked yeast assay; actives 0.24% (n = 390,000); Potency, µM (series often up to 76.6 µM), hits mostly activators; S. cerevisiae FUS-expressing, growth rescue, OD600, 24 h; further: nearly all actives have a fitted effect of over 55% in size
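Quantitative HTS measuring growth restoration of FUS-toxic yeast. Galactose-induced cells (OD 0.005) were exposed 24hr at 30C to compounds at several concentrations, then absorbance at 600 nm was recorded.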
Mm-Cpn inhibitor – Inhibitors of TCP-1 ring complex (TRiC) of Methanococcus maripaludis (MmCpn): qHTS. actives 0.031% (n = 330,000). purified Mm-Cpn ATPase, ADP Transcreener TR-FRET. Potency, µM (highest dose often 76.9 µM), most hits filed as inhibitors. Chaperonin Mm-Cpn (Methanococcus maripaludis). AID 504842, 2011; further: nearly all actives have a fitted effect of over 80% in size
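TR-FRET (320 nm excitation; 590 and 665 nm emission) reports ADP made from 10 uM ATP by 25 nM enzyme; compounds were preincubated 10 min, reaction run 30 min, both at 37°C.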
TDP-43 yeast inh – qHTS of TDP-43 Inhibitors | TDP-43 expressing yeast growth rescue, BacTiter-Glo, 24 h | Potency, µM (highest dose often 46.1 µM), usual class: activators | actives 1.8% (n = 410,000) | AID 652104, 2013; further: nearly all actives have a fitted effect of over 50% in size
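Yeast expressing TDP-43 (pregrown in raffinose, seeded at OD600=0.02 in galactose medium) exposed to compounds 24 hr at 30 deg C. Growth read by BacTiter-Glo luminescence; rescue of toxicity appears as increased signal.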
ClpP mod – qHTS Assay for Activators of ClpP | Potency, µM (highest dose often 57.5 µM) | ATP-dependent Clp protease proteolytic subunit (Bacillus subtilis (strain 168)), P80244 | AID 651965, 2013 | purified B. subtilis ClpP, FRET peptide cleavage, 20 min | actives 1.9% (n = 340,000); active means well fitted falling curve with a large enough effect; inconclusive means small, poorly fitted or top-dose-only effect; inactive means no such curve, though single readings can be large or run the other way; further: the source files actives as falling curves though it sought activators and does not explain the sign; nearly all actives have a fitted effect of over 65% in size
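ClpP 10 microg/mL final, pH 8 Tris/KCl buffer with BSA, glycerol, Tween-20; compound pinned in; FRET-FV substrate; RT 20 min; Ex320/Em430; ΔFRET vs ADEP 5.8 microM, DMSO, no enzyme.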
Of the large screens only hits and unclear results are named; the others gave an inactive call. Only some compounds are listed: those with a hit (about 3.6% of all), similar ones and a draw of the others. Unless noted, the call rests on the fitted dose curve; in most records, active means well fitted curve in the direction sought with a large enough effect; inconclusive means small, poorly fitted or top-dose-only effect, or another doubt; inactive means no such curve, though single readings can be large; an effect the other way counts as inactive or inconclusive.

O=C(CSc1ccc(F)cc1)NCCSc1ccccc1	TDP-43 yeast inh 12.6µM (no result: ClpP mod)
COc1ccc(C(=O)Nc2ccccc2N2CCCCC2)cc1[N+](=O)[O-]	TDP-43 yeast inh 17.8µM
CCOc1ccc(-n2c(=O)c3c4c(sc3n(CC(=O)NC(C)CC)c2=O)CCC4)cc1 (centres undefined)	none (no result: aSyn yeast inh, Mm-Cpn inhibitor)
Cc1cc(OC(C)C(=O)Nc2c(C(=O)c3ccc(F)cc3)oc3ccccc23)ccc1Cl (centres undefined)	none (no result: aSyn yeast inh, Mm-Cpn inhibitor)
O=C(CCCOc1ccc(Cl)cc1Cl)NCc1ccncc1	none (no result: ClpP mod)
O=C(Nc1cc(Cl)cc(Cl)c1)c1ccc(F)c(S(=O)(=O)NC2CCCCC2)c1	none (no result: aSyn yeast inh, Mm-Cpn inhibitor)
Cc1cccc(Nc2nnc(SCC(=O)c3ccc(Br)s3)s2)c1C	Abeta rescue inconclusive, Mm-Cpn inhibitor 39.8µM, TDP-43 yeast inh 25.1µM
Cc1cccc(-n2ncc3c(NCCCN4CCCC4=O)ncnc32)c1	ClpP mod 28.2µM
C/C(CC(=O)Nc1ccc(Cl)cc1Cl)=N\NC(=O)C(=O)N1CCCC1	none (no result: ClpP mod)
COc1ccc(C2=C(c3ccc([N+](=O)[O-])cc3)C(=O)OC2)cc1	none (no result: ClpP mod)
COc1cccc(/C=C/c2nc(C#N)c(N3CCCCC3)o2)c1	TDP-43 yeast inh 16µM (no result: aSyn yeast inh, Mm-Cpn inhibitor)
O=C(OCn1nnc2ccccc2c1=O)c1ccc2ncsc2c1	aSyn yeast inh inconclusive, TDP-43 yeast inh 11µM
CC(C)CCNC(=O)C1COC(O)(C(Cc2ccccc2)NC(=O)[C@@H](NC(=O)OCc2ccccc2)C(C)C)CN1 (some centres undefined)	none (no result: Abeta rescue, aSyn yeast inh, Mm-Cpn inhibitor, TDP-43 yeast inh, ClpP mod)
C=CCNc1nc(NCc2cccc(OC)c2)c2sc(-c3ccccc3)cc2n1	TDP-43 yeast inh inconclusive, ClpP mod 20µM (no result: Mm-Cpn inhibitor)
COc1ccc(OCc2cc(=O)[nH]c3ccccc23)cc1	ClpP mod 16µM
COc1ccc(-n2nc3cc(C)c(NC(=O)c4cccnc4)cc3n2)cc1	ClpP mod 25µM
CC(O)(c1cccc(F)c1)c1nc(-c2ccccc2)cs1 (centres undefined)	none (no result: Mm-Cpn inhibitor)
Cc1ccc(C)c(S(=O)(=O)c2nnn3c2nc(Nc2ccc(C)c(C)c2)c2ccccc23)c1	none (no result: aSyn yeast inh, Mm-Cpn inhibitor)
COC(=O)C1(CC2CC(c3ccccc3)=NO2)CCN(C(=O)OC(C)(C)C)CC1 (centres undefined)	none (no result: Mm-Cpn inhibitor)
CCOC(=O)N1CCN(c2ncc3c(n2)CC(c2ccccc2O)CC3=O)CC1 (centres undefined)	none (no result: Mm-Cpn inhibitor)
CCCN(C(=O)c1cc(S(=O)(=O)N2CCc3ccccc32)cn1C)c1ccc(OCC)cc1	FUS yeast rescue inconclusive (no result: aSyn yeast inh, Mm-Cpn inhibitor)
COc1ccc(C#Cc2c[nH]c(=O)c3cncnc23)cc1OC	none (no result: Abeta rescue, FUS yeast rescue, Mm-Cpn inhibitor, TDP-43 yeast inh)
CC(=O)c1ccc(Nc2ccc3cc(S(=O)(=O)N4CCCC4)ccc3n2)cc1	none (no result: aSyn yeast inh, Mm-Cpn inhibitor)
COc1ccc2c(c1)c(=O)oc1cc(OCC(=O)N3CCC(C)CC3)ccc12	TDP-43 yeast inh inconclusive, ClpP mod 18µM
Cc1ccc(NC(=O)C2(c3cccs3)CCOCC2)cc1Cl	none (no result: aSyn yeast inh, Mm-Cpn inhibitor)
Cc1ccc(C(=O)Oc2oc(-c3ccco3)nc2C=Nc2ccc(Cl)cc2)cc1	TDP-43 yeast inh 6.3µM (no result: FUS yeast rescue)
O=c1cc(-c2ccccc2)c2ccc3c(c2o1)CN(Cc1ccccc1)CO3	none (no result: aSyn yeast inh, Mm-Cpn inhibitor)
C=CCCC1(CCC)C(=O)/C(=C(\O)c2ccccc2)C(=O)C(CCC)=C1OC (centres undefined)	none (no result: Abeta rescue, aSyn yeast inh, Mm-Cpn inhibitor, TDP-43 yeast inh, ClpP mod)
O=C(NCc1ccccc1)c1ccc(-c2ccc(F)c(F)c2)c2ccoc12	none (no result: Mm-Cpn inhibitor)
Cc1ccc(Nc2nc(-c3ccc(S(=O)(=O)N4CCOCC4)cc3)cs2)cc1Cl	ClpP mod 15.8µM
CCN(CC)c1ccc(NC(=O)c2c(C)nn(-c3ccc(F)cc3)c2-n2cccc2)c(C)c1	none (no result: Mm-Cpn inhibitor)
Cc1ccc(NC(=O)Cn2c(-c3ccc4c(c3)OCO4)cn(-c3ccccc3)c2=O)cc1C	ClpP mod 28.2µM (no result: aSyn yeast inh, Mm-Cpn inhibitor)
